# Test results published in PubChem BioAssay (EPA / NIEHS).
# Results filed as inconclusive are left out. The source made the active and inactive calls. Rule for the calls: active = hit-call score of the fitted dose curve at least 0.9, where 1 is the maximum; inconclusive = response in the unintended direction; inactive = score below 0.9.
# Tested on: guinea pig Dopamine Transporter (DAT), gene 100714898
# Assay: NVS_TR_gDAT: NovaScreen (NVS) Transporter Assay for guinea pig Dopamine Transporter (DAT) (AID 2283369);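 note: active compounds lower bound radioligand signal relative to DMSO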
# Procedure: NVS_TR_gDAT is a biochemical, single-readout assay that uses extracted gene-proteins from Guinea pig striatal membranes in a tissue-based cell-free assay. Measurements were taken 2 hours after chemical dosing in a 48-well plate.NVS_TR_gDAT is one of one assay component(s) measured or calculated from the NVS_TR_gDAT assay. It is designed to make measurements of radioligand binding, a form of binding reporter, as detected with scintillation counting signals by Filter-based radiodetection technology.Data from the assay component NVS_TR_gDAT was analyzed into 1 assay endpoint. This assay endpoint, NVS_TR_gDAT, was analyzed in the positive analysis fitting direction relative to DMSO as the negative control and baseline of activity. Using a type of binding reporter, loss-of-signal activity can be used to understand changes in the binding as they relate to the gene Slc6a3. Furthermore, this assay endpoint can be referred to as a primary readout, because the performed assay has only produced 1 assay endpoint. To generalize the intended target to other relatable targets, this assay endpoint is annotated to the transporter intended target family, where the subfamily is neurotransmitter transporter.
# Binding assays used specific radioligands (tritiated, iodinated) with non-radioactive competitive displacement ligands in agonist or antagonist protocols (as indicated) and various reference compounds and inhibitors to titrate specific binding to receptors and transporters. Most enzyme assays (CYPs, kinases, phosphatases, proteases, HDACs) used recombinant protein and specific substrates (fluorescence mostly, some colorimetric and radioactive) and inhibitors, followed by a biochemical separation of substrate and product. All assays for the biochemical HTS were initially run in duplicate at a single concentration (10 uM for CYP450 assays and 25 uM for all others). Assay-chemical combinations meeting a pre-defined threshold (e.g., 30% inhibition and other criteria defined below) were then run in singleton concentration-response format with maximum concentration of 20 uM for CYPs and 50 uM for all others. Each assay was run with positive and negative controls, and concurrent controls on every plate. The follow-up (secondary) screen tested active chemical-pairs in concentration series, as well as a few additional assays not tested in the primary screen, some selected negative inactives, and several cases re-run in the concentration series for confirmatory purposes.
SMILES,outcome,AC50
Nc1ccc(Cc2ccc(N)cc2)cc1,inactive,–
O=C(Oc1ccc(Br)cc1)N1CCN2CCC1CC2,–,7.13 µM (active)
Nc1ccc(N=Nc2ccccc2)cc1,–,15 µM (active)
Nc1ccc(Oc2ccc(N)cc2)cc1,–,2.99 µM (active)
[Cl-].[Cl-].[Hg+2],–,44.2 µM (active)
CCOC(=O)[C@]1(c2ccccc2)Oc2ccccc2[C@@H]1N,–,5.45 µM (active)
CC(C)N(Cc1ccccc1)C(=O)C(C)(C)C,–,13.7 µM (active)
CCC[CH2][Sn]([Cl])([CH2]CCC)[CH2]CCC,–,11.1 µM (active)
CCC(C)c1ccc(O)cc1 (centres undefined),–,4.96 µM (active)
O=C(N[C@H](c1ccccc1)[C@@H]1CN2CCC1CC2)c1c(Cl)ccc(C(F)(F)F)c1Cl,–,29.9 µM (active)
O=C(Nc1ccccc1)c1ccccc1I,–,12.8 µM (active)
O=[N+]([O-])c1ccc(Oc2ccc(Cl)cc2Cl)cc1,inactive,–
CCCCCOC(=O)c1ccccc1C(=O)OCCCCC,inactive,–
CC(C)(C)C(O)(CCc1ccc(Cl)cc1)Cn1cncn1 (centres undefined),–,8.79 µM (active)
